From ChEMBL document CHEMBL1157539, “Thousands of chemical starting points for antimalarial lead identification” (Nature, 2010) come the findings set out here.

In the first experiment the test system is Plasmodium falciparum. Kind of experiment: GSK_TCMDC: Inhibition of Plasmodium falciparum 3D7 in whole red blood cells, using parasite LDH activity as an index of growth. Test compounds present at 2uM. It counts as functional.
On to `CC12CN3CC(C)(CN(C1)C3c1cc(Br)ccc1O)C2O` (stereo not given), for which the Inhibition was determined as 98%.

As for `COc1ccc(-n2ccnc2SCC(=O)Nc2cc(C(F)(F)F)ccc2Cl)c(OC)c1`, the Inhibition is given as 98%.

`O=C(NCc1ccc(Cl)c(Cl)c1)c1ccc(C2CCCN(Cc3ccc4[nH]cnc4c3)C2)cc1` (stereo not given) yielded an Inhibition of 100%.

Turning to `CCOc1cc(CC)ccc1C1CCN(CCN2CCC(NC(=O)c3ccc(-c4ccc(C#N)cc4)cc3)CC2)CC1`, the Inhibition worked out at 100%.

For `Br.COc1ccc(CCON2C(=N)N=C(N)NC2(C)C)cc1OC`, the Inhibition amounted to 96%.

`CCc1cc(NC2CCN(C)CC2)nc(Nc2cccc(OC)c2)n1` yielded an Inhibition of 93%.

Molecule `O=C(NCC1CC1)C1CCN(C(c2ccc(Cl)cc2)c2ccc(Cl)cc2)CC1` returned an Inhibition of 99%.

For the molecule `O=C(NCCN1CCCC1)N1CCCN(c2ncnc3cc(-c4ccc(F)cc4)sc23)CC1.O=C(O)C(F)(F)F`, the Inhibition is 81%.

`CCC(C)NS(=O)(=O)c1ccc2nc(Nc3ccc(C)cc3)n([C@H](C)C(C)(C)C)c2c1` (stereo not given in full) showed an Inhibition of 98%.

Regarding `CCCNC(=O)C1Cc2cc(OC)c(OC)cc2C2(N1)C(=O)N(Cc1cccc(OC)c1)c1ccccc12` (stereo not given), the Inhibition was found to be 91%.

In turn, `O=[N+]([O-])c1ccc2nc(Nc3ccc(Cl)c(Cl)c3)c(Nc3ccc(Cl)c(Cl)c3)nc2c1` had an Inhibition of 100%.

`COc1cc(NCC(O)CNc2cc(Cl)nc3ccccc23)nc2ccccc12` (stereo not given) displayed an Inhibition of 99%.

`CCc1cn2c3c(cc(C(=O)N[C@@H](Cc4ccccc4)[C@H](O)CNCc4ccccc4C)cc13)N(C)S(=O)(=O)CC2.O=CO` returned an Inhibition of 98%.

For the molecule `Cl.O=c1cc(NCCCNCc2cc3c(Cl)cc(Cl)cc3[nH]2)[nH]c2ccccc12`, the Inhibition is given as 100%.

In the case of `COc1ccc(NC(=O)N2CCCN(CCCCCNC(=O)/C=C/c3ccc(C(F)(F)F)cc3)CC2)cc1Cl`, the Inhibition came out at 93%.

Molecule `N#Cc1ccc(-c2ccc(C(=O)NCCCCN3CCC(c4cn(CCO)c5ccccc45)CC3)cc2)cc1` registered an Inhibition of 93%.

Take `Cc1ccc(C(=O)N2CCc3cc4nccc(N5CCN6CCC[C@H]6C5)c4cc32)cc1`: the Inhibition was found to be 95%.

`O=C(c1cc(-c2ccco2)n[nH]1)N1CCN(S(=O)(=O)c2ccc(Cl)cc2)CC1` came in with an Inhibition of 96%.

For `CN(C)CCCOc1ccc(CN2CC[C@H](NC(=O)c3ccc(Cl)c(Cl)c3)C2)cc1Cl.O=C(O)C(F)(F)F`, the Inhibition was 100%.

Turning to `O=C(C=Cc1ccc(Cl)c(Cl)c1)NCCCCCN1CCC(CCNS(=O)(=O)c2ccc(Br)cc2)CC1`, the Inhibition is listed as 91%.

`CO/C(=C\C=C\c1cc2cc(Cl)c(Cl)cc2[nH]1)C(=O)NCCCN1CCN(c2ccc(OC)cc2)CC1` showed an Inhibition of 99%.

`O=C(NC1CCCC1)c1ccc(N2CCC(NCc3cc4cc(Cl)ccc4[nH]3)CC2)cc1` showed an Inhibition of 91%.

`Nc1ccc2[nH]cc(C3CCN(CCC4CCN(C(=O)/C=C/c5ccc(Cl)c(Cl)c5)CC4)CC3)c2n1` registered an Inhibition of 100%.

Consider `COc1ccc(N2CCN(CCCCNC(=O)c3ccc(/C=C/c4ccc(Cl)c(Cl)c4)cc3)CC2)c(OC)c1`, for which the Inhibition came out at 100%.

Consider `CCCCCCCCN1CCN(CCCCCCNc2c3ccccc3nc3ccccc23)CC1.Cl`, for which the Inhibition was found to be 100%.

`C(=Cc1nc2ccccc2s1)c1ccc2c(c1)OCCO2.Cl` showed an Inhibition of 98%.

On to `O=C(O)c1ccc2c(c1)N(C(=O)CNCc1ccc(F)cc1)CC(=O)N2CCCc1ccccc1`, for which the Inhibition is reported as 95%.

As for `N#Cc1ccc(OCCN(Cc2ccccc2C(F)(F)F)c2ccc(C#N)c(C(F)(F)F)c2)cc1`, the Inhibition came out at 100%.

With `O=C(/C=C/c1ccc(Cl)cc1Cl)N1CCC(CCN2CCC(c3c[nH]c4ccccc34)CC2)CC1`, the Inhibition came out at 98%.

`CCOc1cc(C(=O)NC2CCN(Cc3ccccc3)CC2)ccc1-c1nc2cc(Cl)c(F)cc2[nH]1` yielded an Inhibition of 100%.

The molecule `C=CCc1cc(SC)ccc1Oc1ccc(N)cc1.Cl` returned an Inhibition of 96%.

On to `CC(C)Cn1ncc2c3c(N)nc(N)nc3ccc21`, for which the Inhibition was 94%.

`Cc1[nH]c(C)c(-c2ccc(OCCOc3ccc(C(F)(F)F)cn3)cc2)c(=O)c1Br` registered an Inhibition of 97%.

With `CS(=O)(=O)CCNCc1cccc(-c2cc3c(Nc4ccc(OCc5cccc(F)c5)c(Cl)c4)ncnc3s2)c1.O=C(O)C(F)(F)F`, the Inhibition was 100%.

With `CCOc1ccc(C(=O)Nc2cc(Br)c3c(c2)CNCC3)cc1Cl.Cl`, the Inhibition is 92%.

Molecule `Cc1[nH]c(C)c(-c2ccc(-c3ccc4c(c3)OCO4)nc2)c(=O)c1Br` returned an Inhibition of 96%.

In the case of `O=C(Cc1cccc(Cl)c1)N1CCc2cc3nccc(N4CCN5CCC[C@H]5C4)c3cc21`, the Inhibition was 96%.

For the molecule `O=C(Nc1ccc(Cl)cc1Cl)NC1CCN(CCCCCNC(=O)C2CC2c2ccc(Cl)c(Cl)c2)CC1` (stereo not given), the Inhibition turned out to be 100%.

Regarding `CC(C)(C)CCN1CCC(CNC(=O)c2cc(-c3cccc(C(F)(F)F)c3)cs2)C1.O=C(O)C(F)(F)F` (stereo not given), the Inhibition worked out at 93%.

Molecule `Nc1nc(N)c2nc(C3CC=CCC3)c(N)nc2n1` (stereo not given) yielded an Inhibition of 95%.

The next experiment concerns Plasmodium falciparum. Kind of experiment: GSK_TCMDC: Inhibition of Plasmodium falciparum Dd2 in whole red blood cells, using parasite LDH activity as an index of growth. Test compounds present at 2uM. It is filed as functional.
Regarding `CC12CN3CC(C)(CN(C1)C3c1cc(Br)ccc1O)C2O` (stereo not given), the Inhibition is listed as 2%.

Molecule `COc1ccc(-n2ccnc2SCC(=O)Nc2cc(C(F)(F)F)ccc2Cl)c(OC)c1` had an Inhibition of 76%.

With `O=C(NCc1ccc(Cl)c(Cl)c1)c1ccc(C2CCCN(Cc3ccc4[nH]cnc4c3)C2)cc1` (stereo not given), the Inhibition is recorded as 83%.

For the molecule `CCOc1cc(CC)ccc1C1CCN(CCN2CCC(NC(=O)c3ccc(-c4ccc(C#N)cc4)cc3)CC2)CC1`, the Inhibition is given as 71%.

`Br.COc1ccc(CCON2C(=N)N=C(N)NC2(C)C)cc1OC` had an Inhibition of 93%.

In turn, `CCc1cc(NC2CCN(C)CC2)nc(Nc2cccc(OC)c2)n1` gave an Inhibition of 37%.

`O=C(NCC1CC1)C1CCN(C(c2ccc(Cl)cc2)c2ccc(Cl)cc2)CC1` gave an Inhibition of 95%.

In turn, `O=C(NCCN1CCCC1)N1CCCN(c2ncnc3cc(-c4ccc(F)cc4)sc23)CC1.O=C(O)C(F)(F)F` displayed an Inhibition of 19%.

Take `CCC(C)NS(=O)(=O)c1ccc2nc(Nc3ccc(C)cc3)n([C@H](C)C(C)(C)C)c2c1` (stereo not given in full): the Inhibition was 98%.

For `CCCNC(=O)C1Cc2cc(OC)c(OC)cc2C2(N1)C(=O)N(Cc1cccc(OC)c1)c1ccccc12` (stereo not given), the Inhibition was determined as 63%.

As to `O=[N+]([O-])c1ccc2nc(Nc3ccc(Cl)c(Cl)c3)c(Nc3ccc(Cl)c(Cl)c3)nc2c1`, the Inhibition is on record as 99%.

In turn, `COc1cc(NCC(O)CNc2cc(Cl)nc3ccccc23)nc2ccccc12` (stereo not given) yielded an Inhibition of 99%.

`CCc1cn2c3c(cc(C(=O)N[C@@H](Cc4ccccc4)[C@H](O)CNCc4ccccc4C)cc13)N(C)S(=O)(=O)CC2.O=CO`: the Inhibition is 98%.

On to `Cl.O=c1cc(NCCCNCc2cc3c(Cl)cc(Cl)cc3[nH]2)[nH]c2ccccc12`, for which the Inhibition was 0%.

Molecule `COc1ccc(NC(=O)N2CCCN(CCCCCNC(=O)/C=C/c3ccc(C(F)(F)F)cc3)CC2)cc1Cl` yielded an Inhibition of 0%.

On to `N#Cc1ccc(-c2ccc(C(=O)NCCCCN3CCC(c4cn(CCO)c5ccccc45)CC3)cc2)cc1`, for which the Inhibition came out at 43%.

Regarding `Cc1ccc(C(=O)N2CCc3cc4nccc(N5CCN6CCC[C@H]6C5)c4cc32)cc1`, the Inhibition was 13%.

For the molecule `O=C(c1cc(-c2ccco2)n[nH]1)N1CCN(S(=O)(=O)c2ccc(Cl)cc2)CC1`, the Inhibition came to 95%.

For `CN(C)CCCOc1ccc(CN2CC[C@H](NC(=O)c3ccc(Cl)c(Cl)c3)C2)cc1Cl.O=C(O)C(F)(F)F`, the Inhibition came out at 35%.

With `O=C(C=Cc1ccc(Cl)c(Cl)c1)NCCCCCN1CCC(CCNS(=O)(=O)c2ccc(Br)cc2)CC1`, the Inhibition is reported as 0%.

Take `CO/C(=C\C=C\c1cc2cc(Cl)c(Cl)cc2[nH]1)C(=O)NCCCN1CCN(c2ccc(OC)cc2)CC1`: the Inhibition worked out at 44%.

Consider `O=C(NC1CCCC1)c1ccc(N2CCC(NCc3cc4cc(Cl)ccc4[nH]3)CC2)cc1`, for which the Inhibition is listed as 0%.

For the molecule `Nc1ccc2[nH]cc(C3CCN(CCC4CCN(C(=O)/C=C/c5ccc(Cl)c(Cl)c5)CC4)CC3)c2n1`, the Inhibition is reported as 78%.

`COc1ccc(N2CCN(CCCCNC(=O)c3ccc(/C=C/c4ccc(Cl)c(Cl)c4)cc3)CC2)c(OC)c1` had an Inhibition of 51%.

`CCCCCCCCN1CCN(CCCCCCNc2c3ccccc3nc3ccccc23)CC1.Cl` had an Inhibition of 100%.

Consider `C(=Cc1nc2ccccc2s1)c1ccc2c(c1)OCCO2.Cl`, for which the Inhibition amounted to 96%.

In turn, `O=C(O)c1ccc2c(c1)N(C(=O)CNCc1ccc(F)cc1)CC(=O)N2CCCc1ccccc1` had an Inhibition of 0%.

In the case of `N#Cc1ccc(OCCN(Cc2ccccc2C(F)(F)F)c2ccc(C#N)c(C(F)(F)F)c2)cc1`, the Inhibition stood at 84%.

Molecule `O=C(/C=C/c1ccc(Cl)cc1Cl)N1CCC(CCN2CCC(c3c[nH]c4ccccc34)CC2)CC1` returned an Inhibition of 37%.

On to `CCOc1cc(C(=O)NC2CCN(Cc3ccccc3)CC2)ccc1-c1nc2cc(Cl)c(F)cc2[nH]1`, for which the Inhibition came out at 51%.

Molecule `C=CCc1cc(SC)ccc1Oc1ccc(N)cc1.Cl` registered an Inhibition of 2%.

Molecule `CC(C)Cn1ncc2c3c(N)nc(N)nc3ccc21` yielded an Inhibition of 73%.

In turn, `Cc1[nH]c(C)c(-c2ccc(OCCOc3ccc(C(F)(F)F)cn3)cc2)c(=O)c1Br` gave an Inhibition of 97%.

`CS(=O)(=O)CCNCc1cccc(-c2cc3c(Nc4ccc(OCc5cccc(F)c5)c(Cl)c4)ncnc3s2)c1.O=C(O)C(F)(F)F` showed an Inhibition of 97%.

Take `CCOc1ccc(C(=O)Nc2cc(Br)c3c(c2)CNCC3)cc1Cl.Cl`: the Inhibition came out at 8%.

In turn, `Cc1[nH]c(C)c(-c2ccc(-c3ccc4c(c3)OCO4)nc2)c(=O)c1Br` came in with an Inhibition of 96%.

Turning to `O=C(Cc1cccc(Cl)c1)N1CCc2cc3nccc(N4CCN5CCC[C@H]5C4)c3cc21`, the Inhibition is listed as 4%.

The molecule `O=C(Nc1ccc(Cl)cc1Cl)NC1CCN(CCCCCNC(=O)C2CC2c2ccc(Cl)c(Cl)c2)CC1` (stereo not given) displayed an Inhibition of 30%.

As for `CC(C)(C)CCN1CCC(CNC(=O)c2cc(-c3cccc(C(F)(F)F)c3)cs2)C1.O=C(O)C(F)(F)F` (stereo not given), the Inhibition is on record as 13%.

In turn, `Nc1nc(N)c2nc(C3CC=CCC3)c(N)nc2n1` (stereo not given) displayed an Inhibition of 0%.
